Reference: PubChem BioAssay (NCI)
About 83,000 compounds went through this panel and 20% of them were active in at least one assay; those are over-represented in the sample as a whole.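 Growth was measured after 48 h exposure to one concentration of compound in 96-well plates. Values under 10 count as active.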 Calls of active or inactive are those of the source.

The compounds below were run on MDA-MB-468 breast (assay: NCI-60 one-dose screen, 48 h (100 = growth as untreated, 0 = no growth, -100 = all killed)). Conditions: 10 µM unless noted.

O=C(CI)NCCNc1cccc2c(S(=O)(=O)O)cccc12 was tested. Which growth did it give?
The growth was 100% (inactive).

For C#CCCCCCCC[C@@H]1OC(=O)[C@H]([C@@H](C)CC)NC(=O)[C@@H]([C@@H](C)CC)NC(=O)CC(=O)[C@@H]1C, which growth is on record?
The growth was 101% (inactive).

Which growth does the source give for CCCCCCCCC1OC1CCCCCCCC(=O)O (stereo not given) here?
The growth was 89.9% (inactive).

O=C1C(c2c(O)[nH]c3ncccc23)=Nc2ccccc21 was tested. Which growth did it give?
The growth was 42.6% (inactive).

Which growth does the source give for CN(C)CCN(C)c1ccc2ncc(C#Cc3cncc(C(=O)Nc4ccc(CN5CCN(C)CC5)c(C(F)(F)F)c4)c3)n2n1 here?
The growth was 84.8% (inactive).

Which growth does the source give for CN1CCN(Cc2ccc(NC(=O)c3cncc(C#Cc4cnc5ccc(O[C@@H]6CCOC6)nn45)c3)cc2C(F)(F)F)CC1 here?
The growth was -72.6% (active).

How did the growth turn out when CS(=O)(=O)c1ccc(-c2cnn3ccc(-c4cccc(S(=O)(=O)C5CC5)c4)nc23)cc1 was run?
Its growth is 27.7% (inactive).

CC(C)c1ccc(/C=N/Nc2nc3ccccc3s2)cc1 was tested. Which growth did it give?
Its growth is 110% (inactive).

How did the growth turn out when COc1ccc2c3c(ccc2c1)C(=O)/C(=C\O)CC3 was run?
The growth was 111% (inactive).

How did the growth turn out when N=C(N)c1ccc(-c2ccc(-c3cc(Cl)cc(Cl)c3)s2)s1 was run?
The growth was -63.4% (active).

How did the growth turn out when COc1cnc2c(c1)C(=O)c1c-2n(CCCN2CCC(O)CC2)c(=O)c2cc(F)ccc12 was run?
Its growth is -57.2% (active).

Which growth does the source give for Cc1ccccc1C1=N[C@@H](Cc2ccccc2)C(=O)c2c(nc3ccccn23)N1 here?
The growth was 104% (inactive).

For Cn1cc(C(=O)c2nc(-c3c[nH]c4ccc(Br)cc34)no2)c2cc(F)ccc21, which growth is on record?
The growth was 108% (inactive).

With CC1(C)C(N)=Nc2cc(OCCCCN3Cc4ccccc4C3)c(OCC3CC3)cc21 as the compound, how does the growth read?
Its growth is 42.2% (inactive).

How did the growth turn out when O=C1C(Cl)=C(N=Nc2c(Cl)c(O)c3ccccc3c2O)C(=O)c2ccccc21 was run?
Its growth is 66.3% (inactive).

O=C(/C=C\c1ccc(NCc2ccc(C(=O)O)cc2)cc1)CCl was tested. Which growth did it give?
Its growth is 76.7% (inactive).

Which growth does the source give for COCCn1cc(-c2nc(-c3cn(CCOC)c4ncccc34)cs2)c2ccccc21 here?
Its growth is -17.4% (active).

Which growth does the source give for CC1Cc2c(N(C)C)ncnc2N(C)c2ccc(Cl)cc21 (stereo not given) here?
Its growth is 28.7% (inactive).

For COc1cc2c(c(OC)c1OC)C(=O)CC(c1cccc(NC(=O)c3ccc(Br)cc3)c1)O2 (stereo not given), which growth is on record?
The growth was 12.1% (inactive).

With CC(=O)NCNC(C)=O as the compound, how does the growth read?
Its growth is 103% (inactive).

With CCCc1nn(C)c2c(=O)[nH]c(-c3cc(S(=O)(=O)N4CCN(C)CC4)ccc3OCC)nc12 as the compound, how does the growth read?
The growth was 110% (inactive).

Which growth does the source give for Clc1ccc(Nc2nnc(-c3ccc4c(c3)OCO4)o2)cc1 here?
The growth was 106% (inactive).

How did the growth turn out when C=C1CCC2C3(C)COC(c4c(OC)cccc4OC)OC3CCC2(C)C1C/C=C1/C(=O)OCC1O (stereo not given) was run?
Its growth is 20.2% (inactive).

For Cn1c2ccccc2c2nn(Cc3ccccc3)c(=O)nc21, which growth is on record?
Its growth is 106% (inactive).

For COc1cc2nc(Cl)nc(Nc3cccc(C(=O)/C=C/c4ccc(F)cc4)c3)c2cc1OC, which growth is on record?
The growth was 74.3% (inactive).

How did the growth turn out when CNc1sc(S(=O)(=O)NC)nc1S(=O)(=O)c1ccc(C)cc1 was run?
Its growth is 86.3% (inactive).

For c1ccc(C(c2nc3ncncc3[nH]2)N2CSc3nc4ncncc4n3C2)cc1 (stereo not given), which growth is on record?
Its growth is 7.36% (active).

With COc1ccc(-c2nc(-c3ccccc3OCc3ccccc3OC)nc(C)c2C(C)=O)cc1 as the compound, how does the growth read?
The growth was 72% (inactive).

With Clc1ccc([C@@H]2C[C@@H]3Cc4cc(Br)c5ccccc5c4N2O3)c(Cl)c1 as the compound, how does the growth read?
The growth was 59.2% (inactive).

With COc1cccc(C2C(C#N)=C(N)Oc3cc(N)ccc32)c1 (stereo not given) as the compound, how does the growth read?
The growth was -22.2% (active).

How did the growth turn out when O=c1oc2c(Br)cc(Br)cc2cc1-c1cc(-c2ccc(-c3cc(-c4cc5cc(Br)cc(Br)c5oc4=O)nc(-c4cc5cc(Br)cc(Br)c5oc4=O)c3)cc2)cc(-c2cc3cc(Br)cc(Br)c3oc2=O)n1 was run?
The growth was 117% (inactive).

Which growth does the source give for N#CC1=C(Nc2ccccc2Cl)SC(c2ccccc2O)NC1=O (stereo not given) here?
Its growth is 122% (inactive).

With CCC(C)(c1ccc(O)c(C)c1)c1ccc(O)c(C)c1 as the compound, how does the growth read?
The growth was 70.1% (inactive).

How did the growth turn out when O=c1[nH]c(-c2ccccc2)nc2sc3cc(O)ccc3c12 was run?
The growth was 93.7% (inactive).

For NS(=O)(=O)c1cccc(NC(=O)C(=O)C2C(=O)Nc3ccccc32)c1 (stereo not given), which growth is on record?
Its growth is 101% (inactive).

Which growth does the source give for CCCOc1ccc(/C=N/Nc2cc(C)nc3ccc(Br)cc23)cc1 here?
Its growth is 96.1% (inactive).

Which growth does the source give for COC(=O)c1ccccc1N(C)C here?
Its growth is 107% (inactive).

For NC(=O)c1cc(I)ccc1NC(=O)COc1ccccc1, which growth is on record?
Its growth is 30.3% (inactive).

For Cc1ccccc1NC(=O)c1sc2nc(C)c(C(C)O)cc2c1N (stereo not given), which growth is on record?
The growth was 39.5% (inactive).

Which growth does the source give for Cc1cc(Nc2nc(N3CCOCC3)nc3ccccc23)n[nH]1 here?
Its growth is 55.9% (inactive).
